High-throughput results from PubChem.
HSP90 refold inh: blocks HSP90-mediated luciferase refolding in reticulocyte lysate; Rabbit reticulocyte lysate, luciferase refolding luminescence, 3 h; inhibition, % at 5.6 µM; actives 0.91% (n = 290,000); AID 1789;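 active = inhibition above the screen-wide mean plus 3 SD, computed separately per campaign, cut at about 16% in these data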;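 also: inhibitors lower the luminescence because luciferase stays unfolded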
SENP7 inh: inhibitors of human SENP7 protease | recombinant SENP7, Z-RLRGG-aminoluciferin luminescence, 40 min | inhibition, % at 5 µM | actives 1.5% (n = 330,000);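 active = inhibition above about 50% at the single test dose, limit read from the data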
Target sequence (Q9BQF6 706-1050 limits assumed): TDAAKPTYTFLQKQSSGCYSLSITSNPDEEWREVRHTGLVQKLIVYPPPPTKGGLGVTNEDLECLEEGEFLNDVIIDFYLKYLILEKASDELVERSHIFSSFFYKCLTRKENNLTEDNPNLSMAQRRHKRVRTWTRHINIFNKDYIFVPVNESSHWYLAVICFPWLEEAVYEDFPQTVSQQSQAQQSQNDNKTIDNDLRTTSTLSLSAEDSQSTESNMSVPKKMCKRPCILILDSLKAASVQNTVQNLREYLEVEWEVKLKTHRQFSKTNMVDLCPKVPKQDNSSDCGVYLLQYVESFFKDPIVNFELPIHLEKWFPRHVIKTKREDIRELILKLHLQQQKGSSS
SENP6 block: inhibitors of human SENP6 protease | Q9GZR1 | Recombinant SENP6 catalytic domain, aminoluciferin luminescence | inhibition, % at 10 µM | actives 1.8% (n = 330,000);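 active = inhibition above about 50% at the single tested dose, limit read from the data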
Platelet DG rel: platelet dense granule release activity. AID 1663. actives 0.22% (n = 300,000). human platelet-rich plasma, SFLLRN dense granule ATP release, luminescence. inhibition, %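 (compounds screened at 7.5 µM in platelet-rich plasma)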;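 active = mean replicate score, as percent of positive control, at or above 50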
SENP8 block-1: blocks human SENP8 cleavage of Nedd8 substrate; Q96LD8; recombinant SENP8, Nedd8 substrate fluorescence; inhibition, % at 20 µM; actives 0.64% (n = 360,000); AID 602440; in the data active = inhibition mostly above about 40%, no sharp cut-off; inactive = mostly below about 27%
Target sequence (Q96LD8 whole entry, looked up): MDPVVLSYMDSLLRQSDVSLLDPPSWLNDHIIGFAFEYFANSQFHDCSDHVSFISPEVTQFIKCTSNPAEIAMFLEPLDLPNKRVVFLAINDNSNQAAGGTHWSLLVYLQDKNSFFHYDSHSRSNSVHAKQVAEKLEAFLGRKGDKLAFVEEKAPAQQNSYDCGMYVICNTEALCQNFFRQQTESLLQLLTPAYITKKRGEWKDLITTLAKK
SENP8 block-2: SENP8 protease inhibition; Q96LD8; purified SENP8, Z-RLRGG-aminoluciferin cleavage, luminescence; actives 1.2% (n = 330,000); inhibition, % at 10 µM; in the data active = inhibition above about 50%
HSP90 inh confirm: confirmation of HSP90 inhibitors; AID 1846; shares compounds with HSP90 refold inh; inhibition, % at 5.9 µM; rabbit reticulocyte lysate, luciferase refolding luminescence, 3 h; actives 64% (n = 2,300); in the data active = inhibition above about 18%
luciferase ctr: counter-screen for HSP90 inhibitors: inhibitors of firefly luciferase. shares compounds with HSP90 refold inh. purified native firefly luciferase, luminescence. inhibition, % at 5.9 µM. actives 48% (n = 2,300);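 active = inhibition above the mean inhibition of all tested sample wells plus 3 SD, cut at about 10% in these data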
Hits are given with their value; i = inactive; nt = not tested or not shown. Rows were chosen to be rich in hits. Some 2.8% of all compounds tested hit in one or more screens of this group.

SMILES	HSP90 refold inh	SENP7 inh	SENP6 block	Platelet DG rel	SENP8 block-1	SENP8 block-2	HSP90 inh confirm	luciferase ctr
Cc1ccc(-c2cc(C(=O)NCCN3CCOCC3)c3ccccc3n2)o1	i	i	i	i	i	i	nt	nt
COc1cc(C(=O)Nc2cc(C)ccn2)cc(OC)c1OC	i	i	i	i	i	i	nt	nt
Cc1ccc(-n2[nH]c(=O)c(-c3ccccn3)c2C)cc1	70	i	i	i	i	i	81	76
CCC1(c2ccccc2)NC(=O)N(CC(=O)NC2(C#N)CCCCC2)C1=O (stereo unspecified)	nt	i	i	i	i	i	nt	nt
O=C(CSc1nnc2c3ccccc3c3ccccc3c2n1)Nc1ccccc1	i	i	i	i	nt	i	nt	nt
Cc1ccc(C(=O)NN2C(=O)/C(=C/c3cccn3C)SC2=S)cc1	i	i	i	i	i	i	nt	nt
NS(=O)(=O)c1ccc(CCNC(=O)CCNS(=O)(=O)c2ccccc2C(F)(F)F)cc1	nt	i	i	nt	i	i	nt	nt
COc1ccc(CNCC(=O)Nc2cc(OC)cc(OC)c2)cc1	i	i	i	i	i	i	nt	nt
Cc1[nH]c2ccccc2c1/C=N/Nc1ccc([N+](=O)[O-])cc1S(=O)(=O)Nc1ccc(Cl)cc1	i	i	i	i	i	i	nt	nt
Cc1nc(-c2coc3cc(C)c(N=O)c(O)c3/c2=N\N)cs1	i	i	i	i	i	i	nt	nt
O=C(CN(Cc1ccco1)C(=O)CNS(=O)(=O)c1ccc(Cl)cc1)NCc1ccco1	55	i	i	i	i	i	i	i
O=S(=O)(O)c1ccc(Cl)c(Cl)c1	nt	nt	nt	nt	i	nt	nt	nt
Cc1nc(N)sc1-c1csc(Nc2ccc(S(N)(=O)=O)cc2)n1	59.7	i	i	i	i	i	i	i
Cc1cccc(N(CC(=O)NCc2ccccc2)C(=O)Cn2nnc(-c3ccc(C)o3)n2)c1	i	i	i	i	i	i	nt	nt
CC(=O)c1ccc(-c2nnc(CCC(=O)N(C)Cc3c(C)nc4ccccn34)o2)s1	i	i	i	i	i	i	nt	nt
N#Cc1c(NC(=O)c2ccccc2Cl)n(Cc2ccccc2)c2nc3ccccc3nc12	i	nt	nt	nt	i	nt	nt	nt
CCC(C)CNC(=O)c1[nH]c(C(F)(F)F)nc1-c1ccccc1 (stereo unspecified)	nt	nt	nt	nt	i	nt	nt	nt
CSc1nnc(-c2ccc(Cl)cc2Cl)o1	i	i	i	i	i	i	nt	nt
NC(=O)C1CCN(C2=C(NS(=O)(=O)c3ccccc3)C(=O)c3ccccc3C2=O)CC1	i	i	i	i	i	i	nt	nt
COC(=O)c1ccccc1NC1=C/C(=N\S(=O)(=O)c2ccc(C(=O)O)cc2)c2ccccc2C1=O	77	i	73	i	i	90	92	i
CC(=O)COC(=O)c1ccc2noc(-c3ccccc3)c2c1	20	i	i	i	i	i	i	i
O=C(COc1ccc(Cl)cc1)NCc1nnc(SCC(=O)Nc2ccccc2)o1	36.8	i	i	i	i	i	i	i
O=C(C(c1ccccc1)c1ccccc1)N1CCOCC1	47	i	i	i	i	i	i	i
CSCC[C@H](NC(=O)c1ccc(OCC2CCCO2)cc1)c1nc2ccccc2[nH]1 (stereo partly specified)	nt	i	i	nt	i	i	nt	nt
Cc1nc(/C=C\C(=O)O)c2cc(C)oc2n1	i	i	i	i	i	i	nt	nt
SMILES	HSP90 refold inh	SENP7 inh	SENP6 block	Platelet DG rel	SENP8 block-1	SENP8 block-2	HSP90 inh confirm	luciferase ctr
CCOC(=O)c1cn[nH]c1NC(=S)Nc1ccc(OC)cc1	65	i	i	i	i	i	65	62
COc1cc(/C=N/NS(=O)(=O)c2ccc(C)cc2)ccc1OCc1cccc(C(=O)O)c1	46	i	i	i	i	i	i	i
CS(=O)(=O)N(CC(=O)N1CCc2ccccc2C1)c1ccc(Cl)cc1F	i	nt	nt	i	i	nt	nt	nt
CCCc1cc(=O)oc2cc(OCc3ccc(C(=O)O)cc3)ccc12	22	i	i	i	i	i	i	i
CCOC(=O)c1ccc(-c2c(-c3ccc4c(c3)OCO4)noc2C)cc1F	17	i	i	i	i	i	i	i
O=C(O)c1cc(N/N=C/c2cccs2)ccc1Cl	24	i	i	i	nt	i	67	21
COc1ccc(-c2cc(C(=O)N(C)CC(=O)Nc3cccc(F)c3)c3ccccc3n2)cc1	nt	i	i	i	i	i	nt	nt
CC(=O)N1/C(=C/c2ccc(N(C)C)cc2)C(=O)c2ccccc21	18	nt	nt	i	i	nt	i	i
Cc1[nH]c(-c2ccco2)nc1C(=O)O	18	i	i	i	i	i	i	i
CCOC(=O)C1CCN(c2ncnc3c2cnn3-c2ccc(OC)cc2)CC1	i	i	i	nt	i	i	nt	nt
CC(NC(=O)CSc1nnc(-c2cccnc2)n1N)c1ccccc1 (stereo unspecified)	18	i	i	i	i	i	i	i
COc1ccc(NC(=O)N2CCCC(c3nc(-c4ccc(OC)cc4)no3)C2)cc1 (stereo unspecified)	21	i	i	i	i	i	i	i
Cc1cc(NS(=O)(=O)c2ccc(Nc3nc(-c4sc(NC(=O)c5ccccc5)nc4C)cs3)cc2)no1	32.8	65.1	72.0	i	nt	i	i	i
O=C1NC[C@H](CCCCN2CCN(CCc3ccccc3)C(=O)C2=O)N(CCC2CCCCC2)C1=O	nt	nt	nt	nt	i	nt	nt	nt
N#CCCCc1cn(-c2nc3ccccc3s2)nn1	nt	nt	nt	nt	i	nt	nt	nt
COc1cc(OC)cc(C(=O)N2CCN(C(=O)c3cccnc3)CC2)c1	i	i	i	i	i	i	nt	nt
Cc1ccc(-c2onc3ccc(C(=O)O)cc23)cc1	72	i	i	i	i	i	61	57
Cc1ccc(C(=O)NC2CCN(CC(=O)Nc3ccccc3Cl)CC2)cc1	i	i	i	i	i	i	nt	nt
O=C1CCN(c2ccc([N+](=O)[O-])cc2F)CC1	34	i	i	i	i	i	i	i
Cc1ccc(NC(=O)Nn2cnnc2)cc1Cl	i	i	i	i	i	i	nt	nt
CCOc1ccccc1Nc1nc(-c2sc(NC(=O)c3ccccc3)nc2C)cs1	46.3	63.9	72.4	i	nt	58.8	25.1	i
O=C(O)c1cccc(N/N=C/c2ccc(-c3ccccc3)cc2)c1	28	nt	nt	i	i	nt	54	67
Cc1ccc(OCc2ccc(C(=O)O)o2)c([N+](=O)[O-])c1	20	59	77	i	i	72	44	i
COc1ccc(NC(=O)N2CCCC(c3nc(-c4ccc(C(C)C)cc4)no3)C2)cc1 (stereo unspecified)	65	i	i	i	i	i	i	i
COc1cccc2c1C(=O)c1c(O)c3c(c(O)c1C2=O)C[C@@](O)(C(=O)CO)C[C@@H]3O[C@H]1C[C@H](N)[C@H](O)[C@H](C)O1	i	i	i	i	i	i	nt	nt
Cc1ccc([N+](=O)[O-])cc1N=C1C(=O)Nc2ccccc21	22	i	i	i	i	i	i	i
CCn1c(C)cc(/C=C2/NC(=O)N(c3ccccc3)C2=O)c1C	31	i	i	i	i	i	i	i
CC(=O)N(CCN1CCOCC1)Cc1cc2cc3c(cc2nc1Cl)OCO3	23.9	i	i	i	i	i	i	i
COCCN(Cc1cc2cc3c(cc2nc1Cl)OCO3)C(C)=O	i	i	i	i	i	i	nt	nt
